# About 410 targets per protein were measured; listed, in parts, are those with the strongest signals and a random draw of the rest.
# Columns and labels:
# Experiment in all cases: glycan array binding signal (z-score within array); higher = stronger binding
# Conditions in all cases: glycan notation: IUPAC condensed, linker removed
# [1] = molecular target: Fuc(a1-2)Gal
# Outline: (§1)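 Glycan array binding is given as a within-array Z-score, which can be read as non-binding when negative. The arrays, 3228 of them, came from the Consortium for Functional Glycomics database and were retained only where the protein sequence was available. Z-scores were averaged across arrays of the same protein sequence at different concentrations or buffers and across linkers.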
# [2] = molecular target: Fuc(a1-2)Gal(b1-3)GlcNAc(b1-2)Man(a1-3)[Fuc(a1-2)Gal(b1-3)GlcNAc(b1-2)Man(a1-6)]Man(b1-4)GlcNAc(b1-4)GlcNAc
# Outline: as §1
# [3] = molecular target: Fuc(a1-2)Gal(b1-3)GlcNAc(b1-3)[Neu5Ac(a2-6)Gal(b1-4)GlcNAc(b1-6)]Gal(b1-4)Glc
# Outline: as §1
# [4] = molecular target: Fuc(a1-2)Gal(b1-4)Glc6S
# Outline: as §1
# [5] = molecular target: Fuc(a1-2)Gal(b1-4)GlcNAc
# Outline: as §1
# [6] = molecular target: Fuc(a1-2)[Gal(a1-3)]Gal
# Outline: as §1
# [7] = molecular target: Fuc(a1-2)[Gal(a1-3)]Gal(b1-3)GlcNAc(b1-2)Man(a1-3)[Fuc(a1-2)[Gal(a1-3)]Gal(b1-3)GlcNAc(b1-2)Man(a1-6)]Man(b1-4)GlcNAc(b1-4)[Fuc(a1-6)]GlcNAc
# Outline: as §1
# [8] = molecular target: Fuc(a1-2)[Gal(a1-3)]Gal(b1-4)GlcNAc
# Outline: as §1
# [9] = molecular target: Fuc(a1-2)[GalNAc(a1-3)]Gal(b1-4)GlcNAc(b1-2)Man(a1-3)[Fuc(a1-2)[GalNAc(a1-3)]Gal(b1-4)GlcNAc(b1-2)Man(a1-6)]Man(b1-4)GlcNAc(b1-4)GlcNAc
# Outline: as §1
# [10] = molecular target: Fuc(a1-2)[GalNAc(b1-3)]Gal
# Outline: as §1
# [11] = molecular target: Fuc(a1-3)[Gal(b1-4)]Glc6S
# Outline: as §1
# [12] = molecular target: Fuc(a1-3)[Gal(b1-4)]GlcNAc(b1-3)Gal(b1-3)[Fuc(a1-4)]GlcNAc
# Outline: as §1
# [13] = molecular target: Fuc(a1-4)GlcNAc
# Outline: as §1
# [14] = molecular target: Gal(a1-3)Gal(b1-4)GlcNAc(b1-2)Man(a1-3)[Gal(a1-3)Gal(b1-4)GlcNAc(b1-2)Man(a1-6)]Man(b1-4)GlcNAc(b1-4)GlcNAc
# Outline: as §1
# [15] = molecular target: Gal(a1-3)GalNAc
# Outline: as §1
# [16] = molecular target: Gal(a1-4)Gal(b1-3)GlcNAc(b1-2)Man(a1-3)[Gal(a1-4)Gal(b1-3)GlcNAc(b1-2)Man(a1-6)]Man(b1-4)GlcNAc(b1-4)GlcNAc
# Outline: as §1
# [17] = molecular target: Gal(a1-4)Gal(b1-4)GlcNAc
# Outline: as §1
# [18] = molecular target: Gal(a1-4)Gal(b1-4)GlcNAc(b1-2)Man(a1-3)[Gal(a1-4)Gal(b1-4)GlcNAc(b1-2)Man(a1-6)]Man(b1-4)GlcNAc(b1-4)GlcNAc
# Outline: as §1
# [19] = molecular target: Gal(a1-4)GlcNAc
# Outline: as §1
# [20] = molecular target: Gal(b1-3)GlcNAc(b1-2)Man(a1-3)[Gal(b1-3)GlcNAc(b1-2)Man(a1-6)]Man(b1-4)GlcNAc(b1-4)GlcNAc
# Outline: as §1
# [21] = molecular target: Gal(b1-3)GlcNAc(b1-2)Man(a1-3)[Gal(b1-3)GlcNAc(b1-2)Man(a1-6)]Man(b1-4)GlcNAc(b1-4)[Fuc(a1-6)]GlcNAc
# Outline: as §1
# [22] = molecular target: Gal(b1-3)GlcNAc(b1-2)Man(a1-3)[GlcNAc(b1-4)][Gal(b1-3)GlcNAc(b1-2)Man(a1-6)]Man(b1-4)GlcNAc(b1-4)GlcNAc
# Outline: as §1
# [23] = molecular target: Gal(b1-3)GlcNAc(b1-2)[Gal(b1-3)GlcNAc(b1-6)]Man(a1-6)[Gal(b1-3)GlcNAc(b1-2)Man(a1-3)]Man(b1-4)GlcNAc(b1-4)GlcNAc
# Outline: as §1
# [24] = molecular target: Gal(b1-3)GlcNAc(b1-3)Gal(b1-3)GlcNAc
# Outline: as §1
# [25] = molecular target: Gal(b1-3)[Fuc(a1-4)]GlcNAc(b1-3)Gal(b1-4)[Fuc(a1-3)]GlcNAc
# Outline: as §1
# [26] = molecular target: Gal(b1-4)GlcNAc(a1-6)Gal(b1-4)GlcNAc
# Outline: as §1
# [27] = molecular target: Gal(b1-4)GlcNAc(b1-2)Man(a1-3)Man(b1-4)GlcNAc(b1-4)GlcNAc
# Outline: as §1
# [28] = molecular target: Gal(b1-4)GlcNAc(b1-2)Man(a1-3)[GlcNAc(b1-2)Man(a1-6)]Man(b1-4)GlcNAc(b1-4)GlcNAc
# Outline: as §1
# [29] = molecular target: Gal(b1-4)GlcNAc(b1-3)Gal(b1-4)GlcNAc(b1-2)Man(a1-3)[Gal(b1-4)GlcNAc(b1-3)Gal(b1-4)GlcNAc(b1-2)Man(a1-6)]Man(b1-4)GlcNAc(b1-4)[Fuc(a1-6)]GlcNAc
# Outline: as §1
# [30] = molecular target: Gal(b1-4)GlcNAc(b1-3)Gal(b1-4)GlcNAc(b1-3)Gal(b1-4)GlcNAc(b1-3)Gal(b1-4)GlcNAc(b1-2)[Gal(b1-4)GlcNAc(b1-3)Gal(b1-4)GlcNAc(b1-3)Gal(b1-4)GlcNAc(b1-3)Gal(b1-4)GlcNAc(b1-6)]Man(a1-6)[Gal(b1-4)GlcNAc(b1-3)Gal(b1-4)GlcNAc(b1-3)Gal(b1-4)GlcNAc(b1-3)Gal(b1-4)GlcNAc(b1-2)Man(a1-3)]Man(b1-4)GlcNAc(b1-4)[Fuc(a1-6)]GlcNAc
# Outline: as §1
# [31] = molecular target: Gal(b1-4)GlcNAc(b1-3)Gal(b1-4)GlcNAc(b1-3)Gal(b1-4)GlcNAc(b1-3)Gal(b1-4)GlcNAc(b1-3)Gal(b1-4)GlcNAc(b1-3)Gal(b1-4)GlcNAc(b1-2)Man(a1-3)[Gal(b1-4)GlcNAc(b1-3)Gal(b1-4)GlcNAc(b1-3)Gal(b1-4)GlcNAc(b1-3)Gal(b1-4)GlcNAc(b1-3)Gal(b1-4)GlcNAc(b1-3)Gal(b1-4)GlcNAc(b1-2)Man(a1-6)]Man(b1-4)GlcNAc(b1-4)GlcNAc
# Outline: as §1
# [32] = molecular target: Gal(b1-4)GlcNAc(b1-6)GalNAc
# Outline: as §1
# [33] = molecular target: Gal(b1-4)GlcNAc(b1-6)[Gal(b1-3)]GalNAc
# Outline: as §1
binder,measurement,setting,value
RBMC1 (Vibrio cholerae) (protein) QQSQRVVTADNLMYLRSGFAIDAIGTTVNNLVGGPVQGTNGGVLRAPIALDQLQSVEVTSGLYNWGGYHIVAIKFTMKDGSSVLLGSTHYASNKKVETYTVPQGKRIKQINVWTGGWLVEGFQFVY,glycan array binding signal (z-score),[1],-0.366
same,glycan array binding signal (z-score),[2],1.37
same,glycan array binding signal (z-score),[3],-0.436
same,glycan array binding signal (z-score),[4],-0.119
same,glycan array binding signal (z-score),[5],-0.362
same,glycan array binding signal (z-score),[6],-0.15
same,glycan array binding signal (z-score),[7],-0.324
same,glycan array binding signal (z-score),[8],-0.311
same,glycan array binding signal (z-score),[9],0.123
same,glycan array binding signal (z-score),[10],-0.299
same,glycan array binding signal (z-score),[11],-0.164
same,glycan array binding signal (z-score),[12],-0.378
same,glycan array binding signal (z-score),[13],-0.041
same,glycan array binding signal (z-score),[14],2.77
same,glycan array binding signal (z-score),[15],-0.237
same,glycan array binding signal (z-score),[16],1.41
same,glycan array binding signal (z-score),[17],-0.178
same,glycan array binding signal (z-score),[18],3.8
same,glycan array binding signal (z-score),[19],-0.353
same,glycan array binding signal (z-score),[20],2.48
same,glycan array binding signal (z-score),[21],0.912
same,glycan array binding signal (z-score),[22],-0.049
same,glycan array binding signal (z-score),[23],-0.266
same,glycan array binding signal (z-score),[24],-0.311
same,glycan array binding signal (z-score),[25],-0.3
same,glycan array binding signal (z-score),[26],-0.36
same,glycan array binding signal (z-score),[27],-0.354
same,glycan array binding signal (z-score),[28],1.72
same,glycan array binding signal (z-score),[29],2.64
same,glycan array binding signal (z-score),[30],-0.194
same,glycan array binding signal (z-score),[31],0.712
same,glycan array binding signal (z-score),[32],-0.186
same,glycan array binding signal (z-score),[33],0.163

# Reference: the supplement of paper PMC8728848
